Neddyl block: cullin neddylation inhibition | P61081+Q13564 | TR-FRET cullin neddylation, biochemical | calls only at 25 µM | 360,000 compounds, 0.58% hits | AID 651699; in the data active = inhibition above about 36%
FAS-TE inh: FAS thioesterase (human) inhibition; recombinant FAS-TE, OMFH fluorogenic substrate, fluorescence endpoint; inhibition, % at 15 µM; 360,000 compounds, 0.67% hits; AID 602261;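 active = compounds whose normalised, plate-corrected inhibition of enzyme fluorescence in the single-dose primary screen is 50% or more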;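 also: 0% = DMSO with enzyme and 100% = substrate without enzyme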
KLK7 zymogen act: activators of human kallikrein-7 zymogen | 370,000 compounds, 0.9% hits | purified proKLK7, EDANS-DABCYL substrate fluorescence; 100% is mature enzyme control, 0% vehicle | P49862 | AID 652039 | activation, % at 7 µM;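 active = activation above the mean of all tested compounds plus 3 SD, computed per campaign excluding outliers beyond control limits, cut at about 13% in these data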
Target sequence (P49862 whole entry, looked up): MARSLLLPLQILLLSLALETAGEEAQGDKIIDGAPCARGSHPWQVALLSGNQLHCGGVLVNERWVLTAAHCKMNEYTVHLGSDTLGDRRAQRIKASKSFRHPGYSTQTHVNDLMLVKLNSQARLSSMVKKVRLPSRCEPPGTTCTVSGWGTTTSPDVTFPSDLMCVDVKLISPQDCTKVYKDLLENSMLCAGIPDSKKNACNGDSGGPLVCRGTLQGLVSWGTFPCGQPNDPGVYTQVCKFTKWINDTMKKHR
PfG6PD inh: PfG6PD (Plasmodium falciparum) enzyme inhibition; PfGluPho enzyme, NADPH resazurin-diaphorase fluorescence; inhibition, % at 20 µM; 350,000 compounds, 0.78% hits; AID 504690;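 active = inhibition reaching at least a set limit at 20 µM in the primary screen, cut at about 59% in these data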;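 also: 0% = DMSO wells with substrate and 100% = DMSO wells lacking glucose-6-phosphate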
KLK7 act conf: confirmation of human kallikrein-7 zymogen activators. shares compounds with KLK7 zymogen act. purified proKLK7, EDANS-DABCYL substrate fluorescence; scaled: vehicle 0, mature enzyme 100. activation, % at 7 µM. 3,200 compounds, 68% hits;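 active = activation, as change over the incubation, above the mean of all tested compounds plus 3 SD, cut at about 13% in these data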
EDANS interfere: counter-screen for kallikrein-7 activators: EDANS-DABCYL optical interference | shares compounds with KLK7 zymogen act | EDANS-DABCYL substrate fluorescence interference, no enzyme, 4 h; solvent 0%, active enzyme control 100% | activation, % at 7 µM | 3,200 compounds, 80% hits;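 active = activation above the all-compound mean plus 3 SD, ignoring values outside control-based bounds, cut at about 4.8% in these data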;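 also: value is the 4 h activation minus the activation read at time zero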
K7 EDANS ctr: optically interferes with EDANS-DABCYL fluorescence, kallikrein-7 activator counter-screen. EC50, µM. AID 720493. shares compounds with KLK7 zymogen act. 250 compounds, 20% hits. EDANS-DABCYL peptide fluorescence interference, no enzyme;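 active = compounds that raise the fluorescence signal in this interference counterscreen, with EC50 at or below 10 µM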;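 also: intact quenched peptide substrate alone read at 355 nm excitation and 520 nm emission; signal is fluorescence gain from T0 to T4 after four hours at room temperature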
Numbers without * were called inactive; i = inactive; . = no result given. Shown are actives, neighbours in structure and some others; about 2.7% of the full set was active somewhere.

SMILES | Neddyl block | FAS-TE inh | KLK7 zymogen act | PfG6PD inh | KLK7 act conf | EDANS interfere | others
CN(C)c1nc(N)c2nccnc2n1 | i | -8 | 21* | 2 | 1 | 0
O=S1(=O)CC(N2CCN(Cc3ccccc3F)CC2)CN1Cc1cn(Cc2cccc(Cl)c2)nn1 (stereo unspecified) | i | -5 | 1 | . | . | .
COc1ccc2oc(-c3ccncc3)cc(=O)c2c1 | . | -6 | 21* | -1 | 37* | 33*
CN1C(=O)C2C(c3ccc(N(C)C)cc3)NN(Cc3ccccc3)C2C1=O (stereo unspecified) | i | 13 | 15* | 1 | 14* | 13*
CC(=O)Nc1cnc(-c2cccc(C(=O)N3CCOCC3)c2)cn1 | i | -10 | 0 | . | . | .
CSc1ncc(CN2CCc3c([nH]c4ccccc34)C2C(C)(C)C)cn1 (stereo unspecified) | . | 17 | 7 | 6 | . | .
C[C@]12c3[nH]c4cc(-c5ccco5)ccc4c3CCN1C(=O)[C@@H](CC(=O)NCCCn1ccnc1)C[C@@H]2C(=O)N1CCCCC1 | . | -14 | 105* | 14 | 40* | 61*
CCCC1NC(=O)c2cc3ccccc3cc2-n2c1nc1ccc(C)cc1c2=O (stereo unspecified) | i | 27 | 0 | 11 | . | .
CC(C)CC1=NN2C(=N)/C(=C\c3coc4ccccc4c3=O)C(=O)N=C2S1 | i | -37 | 24* | -16 | 24* | 23*
Cc1[nH]ncc1-c1nc2ccccc2[nH]1 | i | -1 | 0 | 2 | . | .
COc1ccc(-c2cc(C(=O)NCCN3CCOCC3)c3ccccc3n2)cc1OC | i | -4 | -1 | 3 | . | .
COC(=O)C[C@@H]1C=C[C@@H](NC(=O)c2ccccc2F)[C@@H](CO)O1 | i | . | 0 | . | . | .
CCCC(NC(=O)Cc1c(C)c2c(cc(C)c3c(C)coc32)oc1=O)C(=O)O (stereo unspecified) | . | -9 | 26* | 0 | -11 | -12
O=C(Nc1ccccc1N1CCCC1)c1ccc(Br)o1 | i | -3 | 0 | -11 | . | .
COc1ccc(S[C@]2(C(=O)N(C)C)CC(=O)N(c3ccccc3)[C@@H]2c2ccc(OC)cc2)cc1 | . | . | 0 | . | . | .
CCn1c(=S)sc2c(=O)n(-c3ccccc3)c(SC)nc21 | i | 35 | 0 | 20 | . | .
COc1ccc(C2C=C(c3ccc(C)c(C)c3)Nc3ncnn32)c(OC)c1OC (stereo unspecified) | . | 3 | 18* | -7 | 24* | 30*
Cc1ccc(S(=O)(=O)c2c(N)n(CCCN(C)C)c3nc4ccccc4nc23)cc1 | . | -2 | 36* | 3 | -43 | -48
CC(=O)N1CCC2(CC1)CC(=O)c1cc(OCC(=O)N3CCOCC3)ccc1O2 | . | -4 | 62* | -12 | 69* | 65*
COc1ccc(-c2cc(C(=O)Nc3ccc(C(N)=O)cc3)c3ccccc3n2)cc1OC | . | -2 | 18* | -7 | -34 | -29
COc1cccc(N2CCN(CC(=O)NCc3ccccc3C)CC2)c1 | . | . | -1 | . | . | .
O=S1(=O)c2c(NCc3ccco3)cccc2Oc2ccccc2CN1Cc1cn(Cc2ccc(C(F)(F)F)cc2)nn1 | . | . | -8 | . | . | .
CCOC(=O)C(=O)Cc1nc2ccccc2s1 | i | -5 | 13* | -12 | 4 | 5.3*
O=C(Nc1cccc(S(=O)(=O)N2CCOCC2)c1)c1cn(-c2ccccc2)nc1-c1ccc(F)cc1 | i | 41 | 0 | 7 | . | .
COCCNc1oc(-c2ccc(Cl)cc2)nc1C#N | . | 3 | 22* | 8 | 13* | 12*
SMILES | Neddyl block | FAS-TE inh | KLK7 zymogen act | PfG6PD inh | KLK7 act conf | EDANS interfere | others
CCN(CC)CCNC(=O)c1cc2c(=O)n(CC)c3ccccc3c2s1 | . | 0 | 38* | 6 | 5 | 4
COc1cc(OC)c2c(C)c(Cl)c(=O)oc2c1 | i | 0 | 15* | 5 | 78* | 72*
O=C(Nc1ccc(N2CCN(C(=O)c3ccccc3)CC2)c(Cl)c1)c1ccco1 | i | 1 | 0 | -20 | . | .
CS(=O)CC(O)(c1ccc(F)cc1)C1CC1 (stereo unspecified) | i | -10 | 0 | 0 | . | .
CCN(CC)Cc1c(O)c(Cl)cc2c(C)cc(=O)oc12 | . | -8 | 53* | 12 | 73* | 66*
O=C(C1CCCN(Cc2ccccc2[N+](=O)[O-])C1)N1CCCCC1 (stereo unspecified) | i | -5 | 0 | -2 | . | .
COc1ccc(C2C(C(=O)N3CCOCC3)=C(C)NC3=C2C(=O)CC(C)(C)C3)c(OC)c1 (stereo unspecified) | . | -8 | 18* | -4 | 31* | 20* | K7 EDANS ctr=>23
N#CCc1ccc(-c2cccc3nccn23)cc1 | . | -6 | 22* | . | 13* | 26*
Cn1c(SCC(=O)Nc2ccc(NC(=O)c3cccs3)cc2)nnc1-c1ccncc1 | . | 0 | 51* | -1 | 1 | 0
Cn1c(SCC(=O)NCCN2CCCCC2)nc2cccnc21 | . | . | 0 | . | . | .
N#Cc1ccc(Cn2ccc3ccc(-c4ccc5ccn(C(=O)C6CCCCC6)c5c4)cc32)cc1 | . | . | -1 | . | . | .
Cc1ccc(C#N)c(SCC(=O)Nc2nccs2)n1 | i | -4 | 130* | 21 | 209* | 182*
CC1(OC(=O)CCc2ccccc2)C(=O)C=C2C=C(c3ccc(C#N)cc3)N(Cc3ccco3)C=C2C1=O (stereo unspecified) | i | 10 | -1 | 37 | . | .
CCCCN1CCN(C(=O)C2CCN(S(=O)(=O)c3ccc4[nH]c(=O)oc4c3)CC2)CC1 | . | . | 0 | . | . | .
Cc1oc2c(c(C)cc3oc(=O)c(CC(=O)N[C@@H](CCCNC(N)=O)C(=O)O)c(C)c32)c1C | . | -5 | 22* | 1 | 21* | 14* | K7 EDANS ctr=>69
C/C(=N/NC(=O)c1ccoc1C)c1cccs1 | . | . | 0 | . | . | .
CCN1CC(CN(C)Cc2cn(-c3cccc(C)c3)nc2-c2cccc(F)c2)CC1=O (stereo unspecified) | i | 19 | 17* | 10 | 1 | 0
Cc1cc(NCc2ccco2)nc2cc(O)ccc12 | . | -4 | 19* | -6 | 72* | 66*
COC(=O)C1CN(C2CCCC2)CCS(=O)(=O)N1Cc1cn(Cc2ccc(C)cc2)nn1 (stereo unspecified) | . | . | 0 | . | . | .
O=C(c1cscn1)N1CCC(Oc2cccnc2)CC1 | . | . | 0 | . | . | .
CSc1nnc2c(=O)[nH]c(=O)n(C)c2n1 | i | -7 | 0 | -4 | . | .
CCOC(=O)CC(=O)CSc1nc(N)c(C#N)c(-c2ccc(F)cc2)c1C#N | i | 0 | 14* | -19 | 13* | 13*
Cn1ccc2ccc(-c3ccc4c(c3)[C@]3(CCC[C@@H](OCc5ccccc5)[C@@H]3NC(=O)CCc3ccccc3)C(=O)N4Cc3ccccc3)cc21 | . | . | 0 | . | . | .
